For three molecules, outcome and Potency results are on record in PubChem BioAssay (NCATS).

In assay [1] the target is Protein phosphatase 1D (Homo sapiens) (UniProt O15297). Description: RapidFire Mass Spectrometry qHTS Assay for Modulators of WT P53-Induced Phosphatase 1 (WIP1) (AID 1347424).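 Note: amount of dephosphorylated VEPPL-S-QETFS peptide product formed by WIP1; series mostly up to about 63 µM.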 The procedure, abridged: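 10 nM WIP1 + cpd, 1 h RT; + 2 uM VEPPL-pS-QETFS, 5 min RT; stop 0.5% formic acid; labelled product standard 1 uM; RapidFire MS. Buffer 50 mM Tris pH 7.5, 30 mM MgCl2, 1 mM TCEP.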
Chain of Protein phosphatase 1D (Homo sapiens) (O15297 whole entry, looked up): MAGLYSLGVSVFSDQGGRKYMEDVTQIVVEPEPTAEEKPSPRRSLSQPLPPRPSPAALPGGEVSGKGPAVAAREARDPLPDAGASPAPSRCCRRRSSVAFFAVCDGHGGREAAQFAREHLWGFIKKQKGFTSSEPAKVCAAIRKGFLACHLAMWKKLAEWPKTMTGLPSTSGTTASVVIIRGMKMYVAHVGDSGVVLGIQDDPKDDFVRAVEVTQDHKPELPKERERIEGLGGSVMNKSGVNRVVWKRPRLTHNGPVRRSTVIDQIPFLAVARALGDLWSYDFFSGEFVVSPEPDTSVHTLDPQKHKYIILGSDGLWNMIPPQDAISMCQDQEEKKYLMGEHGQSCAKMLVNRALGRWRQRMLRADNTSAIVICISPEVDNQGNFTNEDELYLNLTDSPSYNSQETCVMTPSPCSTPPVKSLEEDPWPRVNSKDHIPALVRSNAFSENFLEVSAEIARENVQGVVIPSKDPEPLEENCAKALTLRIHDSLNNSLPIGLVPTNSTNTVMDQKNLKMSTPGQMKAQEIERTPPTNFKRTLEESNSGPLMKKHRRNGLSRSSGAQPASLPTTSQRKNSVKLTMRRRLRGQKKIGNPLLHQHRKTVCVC

Assay [2] has the same target. As to the kind of experiment: Rhodamine-PBP qHTS Assay for Modulators of WT P53-Induced Phosphatase 1 (WIP1) (AID 1347425). The procedure, abridged: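 5 nM WIP1 + 10 uM Rh-PBP, 50 mM Tris pH 7.5, 30 mM MgCl2, 1 mM TCEP, 0.1 mM EGTA, BSA; cpds pinned, 1 hr RT; + 10 uM phosphopeptide; fluorescence 1-min reads x 11 min; delta = f1 - f0.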
(Quantitative high-throughput screening tests each substance at several concentrations.)

The nature of assay [3]: Primary qHTS for inhibitors of La Crosse Virus (LACV) - induced cell death in SH-SY5Y cells (AID 1508616).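 Note: top concentration of the series differs between compounds; higher means more rescue of cells from virus-induced death.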 An excerpt:
Assay Provider: Karin Peterson Ph.D.
National Institute of Allergy and Infection Diseases, National Institute of Health
La Crosse Virus (LACV) is a California serogroup mosquito-borne arbovirus, family Peribunyaviridae, which is an endemic pathogen in North America and can induce a rare, life-threatening neurological disease in children. LACV was first isolated in the early 1960s, from a summer "rural encephalitis" case in La Crosse, Wisconsin, USA. Since then, LACV encephalitis cases have been found in more than twenty states, with most cases in the Mississippi and Ohio River basins. The life cycle of LACV is maintained between the vector, the eastern tree-hole mosquito Aedes triseriatus, and vertebrate hosts including eastern gray squirrels (Sciurus carolinensis) and chipmunks (Tamiasstriatus grinseus). […] Most LACV infections in humans are asymptomatic or induce mild clinical symptoms of fever, headache, lethargy and vomiting. However, in some cases LACV can cause severe neuroinvasive disease, including encephalitis, meningitis, and meningoencephalitis, requiring hospitalization. […]
8. Detection; Luminescence; View […]
6. Dispense 24 microL/well of ATPLite 1step Luminescence assay system (PerkinElmer). […]
8. Read luminescence signal (Viewlux plate reader, PerkinElmer). […]

Assay [4] can be described thus: Validation qHTS assay for inhibitors of Activation Induced Cytidine Deaminase (AID): UDG Counterscreen signal (AID 1347427). An outline of the steps: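 Counterscreen read of UDG activity (2 U/mL, 4/3x) in the FRET deamination format with AID (1 uM, 4/3x), DJC20/DJC23 substrates (250 nM, 4x), 4 h at room temperature. NaOH stop, fluorescence at 560 ex/665 em.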
For assay [5], the target named is Single-stranded DNA cytosine deaminase (Homo sapiens) (UniProt Q9GZX7). Description: Validation qHTS assay for inhibitors of Activation Induced Cytidine Deaminase (AID): AID signal (AID 1347429). The procedure, abridged: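 FRET deamination assay: 1 uM AID (4/3x stock) with UDG, compound up to 114 uM, then 250 nM DJC20/DJC23 substrate (4x stock) for 4 hr at room temperature. NaOH added, 30 min; fluorescence read 540/590 nm.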
Chain of Single-stranded DNA cytosine deaminase (Homo sapiens) (Q9GZX7 whole entry, looked up): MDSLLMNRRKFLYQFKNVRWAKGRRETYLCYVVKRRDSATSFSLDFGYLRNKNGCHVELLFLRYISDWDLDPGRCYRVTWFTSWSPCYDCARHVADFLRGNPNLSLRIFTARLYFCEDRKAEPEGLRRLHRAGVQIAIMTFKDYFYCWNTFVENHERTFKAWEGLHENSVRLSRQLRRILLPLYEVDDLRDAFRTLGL

Assay [6] can be described thus: Counterscreen qHTS for small molecule stabilizers of the endoplasmic reticulum resident proteome: GLuc-NoTag assay (AID 1508627). Note: potency is the fitted concentration of half-maximal effect. Conditions: Gaussia luciferase NoTag secretion counterscreen, luminescence; thapsigargin 100 nM for final 4 h. The procedure, abridged:
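Luminescence of Gaussia luciferase secreted into the medium (coelenterazine, 0.07x final, unlysed cells) was the read-out. Human SH-SY5Y neuroblastoma cells constitutively secreting untagged GLuc received compound for 19 h, then 100 nM thapsigargin for 4 h.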
In general terms: Counterscreens check selectivity or assay interference.

Assay [7] is described as follows: Confirmatory qHTS for small molecule stabilizers of the endoplasmic reticulum resident proteome: Secreted ER Calcium Modulated Protein (SERCaMP) assay (AID 1508628). Note: series mostly up to about 76 µM; nearly all actives have a fitted effect of over 40% in size. The procedure, abridged: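 SH-SY5Y cells stably expressing GLuc-SERCaMP, treated 16 h with compound (primary 1.53, 7.67, 38.3 uM; confirmation 11 concentrations, up to 76.6 uM), then 100 nM thapsigargin for 4 h. Secreted Gaussia luciferase in medium read by coelenterazine luminescence.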

Assay [8] in a line: Cell Viability qHTS for small molecule stabilizers of the endoplasmic reticulum resident proteome (AID 1508629).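 Note: potency is the fitted concentration of half-maximal effect; compound exposure about 46 h in total before the viability read.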 Conditions: cell viability counter-screen, 100 nM thapsigargin for final 4 h.

Each structure is given as a SMILES string. Where “and” joins values, the source holds several entries; their conditions need not be identical. Equal values may be shown once. Results filed as inconclusive are left out. Calls of active or inactive are those of the source. Calls come from the whole dose curve; as a rule, active = well fitted curve in the direction sought with a large enough effect; inconclusive = small, poorly fitted or top-dose-only effect, or another doubt; inactive = no such curve, though single readings can be large; an effect the other way counts as inactive or inconclusive.

As to `CC(=O)OC(C)OC(=O)C(C)c1ccc(-c2ccccc2)c(F)c1` (stereo not given), the call in assay [1], in assay [2] and in assay [3] was inactive.

`CN1Cc2c(N)cccc2C(c2ccccc2)C1` (stereo not given): the call in assay [1], in assay [2], in assay [4] and in assay [5] was inactive.

As to `COC(=O)C1=C(C)NC(C)=C(C(=O)OCCCN2CCC(c3ccccc3)(c3ccccc3)CC2)[C@H]1c1cccc([N+](=O)[O-])c1`, the Potency in assay [6] was 39.8 µM (active) and 44.7 µM (active); in assay [8], 25.1 µM (active) and 28.2 µM (active). Also, in assay [7], the result was inactive.
